Experimental data reported in PubChem BioAssay (NCATS).
Where “and” joins values, the source holds several entries; their conditions need not be identical. Equal entries are not always repeated. Records with an inconclusive call do not appear. Calls of active or inactive are those of the source. The call rests on the fitted dose curve; in most records, active means well fitted curve in the direction sought with a large enough effect; inconclusive means small, poorly fitted or top-dose-only effect, or another doubt; inactive means no such curve, though single readings can be large; an effect the other way counts as inactive or inconclusive.

Experiments:
[1] = molecular target: Cytochrome P450 2C19 (Homo sapiens) (UniProt P33261); assay: qHTS Assay for Inhibitors and Substrates of Cytochrome P450 2C19 (AID 899); further: nearly all actives have a fitted effect of over 60% in size; further: potency means the concentration at half of the fitted maximal effect
Cytochrome P450 2C19 (Homo sapiens), sequence (P33261 whole entry, looked up): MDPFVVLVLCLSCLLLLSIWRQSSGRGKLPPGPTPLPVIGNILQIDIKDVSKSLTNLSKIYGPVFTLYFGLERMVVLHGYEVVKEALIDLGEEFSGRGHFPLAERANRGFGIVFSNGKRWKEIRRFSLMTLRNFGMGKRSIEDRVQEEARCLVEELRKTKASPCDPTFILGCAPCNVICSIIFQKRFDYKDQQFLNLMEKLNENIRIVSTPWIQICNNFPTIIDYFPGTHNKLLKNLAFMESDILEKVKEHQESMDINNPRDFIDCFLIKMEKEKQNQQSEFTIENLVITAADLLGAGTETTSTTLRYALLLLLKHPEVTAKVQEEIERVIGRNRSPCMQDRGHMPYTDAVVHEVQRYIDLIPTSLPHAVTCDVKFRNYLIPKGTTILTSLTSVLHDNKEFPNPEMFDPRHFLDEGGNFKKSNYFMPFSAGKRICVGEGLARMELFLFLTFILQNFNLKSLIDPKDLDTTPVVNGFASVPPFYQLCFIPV
Procedure, shortened: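 Reactions contain 5nM enzyme, 10uM Luciferin-H EGE (KM) and 50mM KPO4; compound preincubates 10 min at 37C, NADPH regeneration starts turnover for 60 min. Luminescence after detection reagent gives activity.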

CP291 = assay: qHTS profiling for inhibitors of Plasmodium falciparum proliferation (AID 504749); further: nearly all actives have a fitted effect of over 60% in size; further: potency means the concentration at half of the fitted maximal effect; conditions: P. falciparum in erythrocytes, SYBR Green DNA, 72 h; series mostly up to 28.7 µM
Procedure, shortened: (§1)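 Three-day growth assay of blood-stage parasites in erythrocytes (0.3% parasitemia, 2.5% hematocrit) at 37 C, 5% CO2, quantified by SYBR Green DNA staining after overnight detergent lysis.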

[2] = S16 Schwann cell viability assay (CellTiter-Glo assay) (AID 624031);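 further: native untransfected S16 rat Schwann cells; cellular ATP luminescence as a viability measure; nearly all actives have a fitted effect of over 70% in size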
Procedure, shortened: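 Cells were seeded at 500-750 per well in phenol red-free DMEM with 10% FBS and left overnight. Compounds or DMSO were pinned in, incubation ran 24 h at 37 °C/5% CO2, then CellTiter-Glo reagent was added and luminescence measured.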

AA1029 = assay: qHTS profiling for inhibitors of Plasmodium falciparum proliferation (AID 504749); further: nearly all actives have a fitted effect of over 60% in size; further: potency means the concentration at half of the fitted maximal effect; conditions: P. falciparum in erythrocytes, SYBR Green DNA, 72 h; series mostly up to 28.7 µM
Procedure, shortened: as §1

AS120 = assay: as above; conditions: P. falciparum in erythrocytes, SYBR Green DNA, 72 h; series mostly up to 28.7 µM
Procedure, shortened: as §1

ATS189 = assay: as above; conditions: P. falciparum in erythrocytes, SYBR Green DNA, 72 h; series mostly up to 28.7 µM
Procedure, shortened: as §1

CP194 = assay: as above; conditions: P. falciparum in erythrocytes, SYBR Green DNA, 72 h; series mostly up to 28.7 µM
Procedure, shortened: as §1

CP201 = assay: as above; conditions: P. falciparum in erythrocytes, SYBR Green DNA, 72 h; series mostly up to 28.7 µM
Procedure, shortened: as §1

CP211 = assay: as above; conditions: P. falciparum in erythrocytes, SYBR Green DNA, 72 h; series mostly up to 28.7 µM
Procedure, shortened: as §1

CP217 = assay: as above; conditions: P. falciparum in erythrocytes, SYBR Green DNA, 72 h; series mostly up to 28.7 µM
Procedure, shortened: as §1

CP247 = assay: as above; conditions: P. falciparum in erythrocytes, SYBR Green DNA, 72 h; series mostly up to 28.7 µM
Procedure, shortened: as §1

CP252 = assay: as above; conditions: P. falciparum in erythrocytes, SYBR Green DNA, 72 h; series mostly up to 12.8 µM
Procedure, shortened: as §1

CP256 = assay: as above; conditions: P. falciparum in erythrocytes, SYBR Green DNA, 72 h; series mostly up to 28.7 µM
Procedure, shortened: as §1

CP315 = assay: as above; conditions: P. falciparum in erythrocytes, SYBR Green DNA, 72 h; series mostly up to 28.7 µM
Procedure, shortened: as §1

CP329 = assay: as above; conditions: P. falciparum in erythrocytes, SYBR Green DNA, 72 h; series mostly up to 28.7 µM
Procedure, shortened: as §1

DFO2036 = assay: as above; conditions: P. falciparum in erythrocytes, SYBR Green DNA, 72 h; series mostly up to 28.7 µM
Procedure, shortened: as §1

HB3 = assay: as above; conditions: P. falciparum in erythrocytes, SYBR Green DNA, 72 h; series mostly up to 28.7 µM
Procedure, shortened: as §1

JCK = assay: as above; conditions: P. falciparum in erythrocytes, SYBR Green DNA, 72 h; series mostly up to 28.7 µM
Procedure, shortened: as §1

N140 = assay: as above; conditions: P. falciparum in erythrocytes, SYBR Green DNA, 72 h; series mostly up to 28.7 µM
Procedure, shortened: as §1

P94_40 = assay: as above; conditions: P. falciparum in erythrocytes, SYBR Green DNA, 72 h; series mostly up to 28.7 µM
Procedure, shortened: as §1

Measured: Potency

N#Cc1cccc(NC(=O)N2CC[C@@]3(CCCN(C(=O)Oc4ccccc4)C3)C2)c1
inactive: [1]

CC1=NCCc2c1[nH]c1cc(O)ccc21
inactive: [1]

Clc1ccccc1-c1cncnc1NCCc1cnc[nH]1
active: [1] 12.6 nM

C[N+]1([O-])[C@@H]2CC(OC(=O)[C@@H](CO)c3ccccc3)C[C@@H]1[C@H]1O[C@H]12 (stereo not given in full)
inactive: CP291

CCNC[C@H](O)c1cccc(O)c1
inactive: CP291

COc1ccc2c(c1O)-c1c(OC)c(OC)cc3c1[C@H](C2)N(C)CC3
inactive: [1]

Cc1nc2cnc(N3CCNCC3)nc2n(C)c1=O
inactive: [1]

CN1CCc2cc3c(cc2[C@@H]1[C@@H]1OC(=O)c2c1ccc1c2OCO1)OCO3
active: [1] 398 nM and 50.1 nM

NCC[C@H](O)C(=O)N[C@H]1C[C@@H](N)[C@@H](O[C@H]2O[C@@H](CN)[C@@H](O)[C@@H](O)[C@@H]2N)[C@@H](O[C@H]2O[C@@H](CO)[C@@H](O)[C@@H]2O)[C@@H]1O
inactive: [2] | AA1029 | AS120 | ATS189 | CP194 | CP201 | CP211 | CP217 | CP247 | CP252 | CP256 | CP291 | CP315 | CP329 | DFO2036 | HB3 | JCK | N140 | P94_40

C[C@H]1CN(C2CCC(C#N)(c3ccc(F)cc3)CC2)CC[C@@]1(C(=O)O)c1ccccc1 (stereo not given in full)
inactive: [2] | AA1029 | AS120 | ATS189 | CP194 | CP201 | CP211 | CP217 | CP247 | CP252 | CP256 | CP291 | CP315 | CP329 | DFO2036 | HB3 | JCK | N140 | P94_40

CC(C)c1c(CN(C)[C@@H](C)Cc2ccccc2)n(C)n(-c2ccccc2)c1=O
inactive: [2] | AA1029 | AS120 | ATS189 | CP194 | CP201 | CP211 | CP217 | CP247 | CP252 | CP256 | CP291 | CP315 | CP329 | DFO2036 | HB3 | JCK | N140 | P94_40

C[N+]1(C)[C@@H]2CC[C@H]1CC(OC(=O)[C@@H](CO)c1ccccc1)C2 (stereo not given in full)
inactive: [2] | AA1029 | AS120 | ATS189 | CP194 | CP201 | CP211 | CP217 | CP247 | CP252 | CP291 | CP329 | DFO2036 | HB3 | JCK | N140 | P94_40

C[N+]1([O-])[C@@H]2CC[C@H]1CC(OC(=O)[C@@H](CO)c1ccccc1)C2 (stereo not given in full)
inactive: [2] | AA1029 | AS120 | ATS189 | CP194 | CP211 | CP217 | CP247 | CP252 | CP256 | CP291 | CP315 | CP329 | DFO2036 | HB3 | JCK | N140 | P94_40

CC[C@]1(c2cccc(O)c2)CCCCN(C)C1
active: N140 3980 nM
inactive: [2] | CP201 | CP217 | CP247 | CP252 | CP256 | CP315 | HB3 | JCK

C#CCN(C)[C@@H](C)Cc1ccccc1
inactive: AA1029 | AS120 | ATS189 | CP194 | CP201 | CP211 | CP217 | CP247 | CP252 | CP256 | CP291 | CP315 | CP329 | DFO2036 | HB3 | JCK | N140 | P94_40

C=C1C/C(=C\C)C(=O)O[C@@H]2CCN3CC=C(COC(=O)[C@@]1(C)O)[C@H]23
inactive: [1]

COc1cc2c(cc1OC)[C@H](C)NCC2
inactive: [1]

CCC[C@@](C)(COC(N)=O)COC(=O)NC(C)C
inactive: [1]

CN(C)C(=O)Oc1cc(OC(=O)N(C)C)cc([C@@H](O)CNC(C)(C)C)c1
inactive: [1] | [2] | AA1029 | AS120 | ATS189 | CP194 | CP201 | CP211 | CP217 | CP247 | CP252 | CP256 | CP291 | CP315 | CP329 | DFO2036 | HB3 | JCK | N140 | P94_40

CC(=O)OCC(=O)[C@@H]1CC[C@H]2[C@H]3CC[C@H]4C[C@@H](O)CC[C@]4(C)[C@@H]3C(=O)C[C@@]12C
inactive: [2] | AA1029 | AS120 | ATS189 | CP194 | CP201 | CP211 | CP217 | CP247 | CP252 | CP256 | CP291 | CP315 | CP329 | DFO2036 | HB3 | JCK | N140 | P94_40

COc1ccc2c(c1OC)C(=O)O[C@H]2[C@H]1c2cc3c(cc2CCN1C)OCO3
active: [1] 1.26 µM and 79.4 nM

COc1ccc(C[C@H]2c3cc(OC)c(OC)cc3CCN2C)cc1OC
inactive: [1]

C[C@H](N)[C@@H](O)c1ccccc1
inactive: [2] | AA1029 | AS120 | ATS189 | CP194 | CP201 | CP211 | CP217 | CP247 | CP252 | CP256 | CP315 | CP329 | DFO2036 | HB3 | JCK | N140 | P94_40

CCN[C@]1(c2cccs2)CCCCC1=O
inactive: [2] | AA1029 | AS120 | ATS189 | CP194 | CP201 | CP211 | CP217 | CP247 | CP252 | CP256 | CP291 | CP315 | CP329 | DFO2036 | HB3 | JCK | N140

CN(C)[C@@H]1C(=O)C(C(N)=O)=C(O)[C@]2(O)C(=O)C3=C(O)c4c(O)ccc(Cl)c4[C@](C)(O)[C@H]3C[C@@H]12
inactive: [2] | AA1029 | AS120 | ATS189 | CP194 | CP201 | CP211 | CP217 | CP247 | CP252 | CP256 | CP315 | CP329 | DFO2036 | HB3 | JCK | N140 | P94_40

C[C@H](NC(C)(C)C)C(=O)c1cccc(Cl)c1
inactive: [2] | AA1029 | AS120 | ATS189 | CP194 | CP201 | CP211 | CP217 | CP252 | CP256 | CP291 | CP315 | CP329 | DFO2036 | HB3 | JCK | N140 | P94_40

COc1ccc2c(c1OC)CN1CCc3cc4c(cc3[C@H]1C2)OCO4
active: [1] 1260 nM | AA1029 2510 nM | CP211 2030 nM | CP256 3160 nM | CP315 3610 nM | CP329 1610 nM | P94_40 2510 nM
inactive: [2]

C[C@@]12CC[C@H]3[C@@H](CC[C@@H]4C[C@H]5S[C@H]5C[C@]43C)[C@H]1CC[C@H]2O
inactive: [2] | AA1029 | AS120 | ATS189 | CP194 | CP201 | CP211 | CP217 | CP247 | CP252 | CP256 | CP291 | CP315 | CP329 | DFO2036 | HB3 | JCK | N140 | P94_40
active: [1] 63.1 nM

N[C@H]1C[C@H]1c1ccccc1
inactive: [2] | AA1029 | AS120 | ATS189 | CP194 | CP201 | CP211 | CP217 | CP247 | CP252 | CP256 | CP291 | CP315 | CP329 | DFO2036 | HB3 | JCK | N140 | P94_40

C[C@@]12CCC(=O)C=C1C=C[C@H]1[C@H]3CC[C@](O)(CCC(=O)O)[C@]3(C)CC[C@@H]12
inactive: [2] | AA1029 | AS120 | ATS189 | CP194 | CP201 | CP211 | CP217 | CP247 | CP252 | CP256 | CP291 | CP315 | CP329 | DFO2036 | JCK | N140 | P94_40

CO[C@@H](C)[C@](O)(C(=O)OCC1=CCN2CC[C@@H](O)[C@H]12)C(C)C
inactive: [1]
